c-Myc SMM: binders of human c-Myc, primary screen, biochemical, small molecule microarray, anti-His fluorescence; Myc proto-oncogene protein (Homo sapiens), P01106; His-c-Myc binding; calls only; 1.5% of 17,000 active; AID 624141, 2012;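 active means spot fluorescence over background with P-value below 7% in all four replicate spots, showing protein binding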
mut p53 SMM: binders of human mutant p53, primary screen, biochemical, small molecule microarray, anti-GST fluorescence. mutant tumor protein p53 (GST-tagged), Homo sapiens. small molecule microarray binding. calls only. 0.4% of 17,000 active;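 active means compounds whose four printed spots each glow above background more than chance allows, each with a p-value under 7%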
NFkB SMM: binders of NF-kB p50 subunit, primary screen, biochemical, small molecule microarray, anti-His fluorescence; 1.3% of 17,000 active; Nuclear factor NF-kappa-B p105 subunit (Homo sapiens), P19838; calls only; anti-His fluorescence binding;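 active means spot fluorescence over background significantly raised, with a chance value under 7% in all four replicate spots of the compound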;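 further: probe protein is his-tagged human p50 processed subunit at 1 µg/ml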
Target sequence (P19838 1-433 limits assumed): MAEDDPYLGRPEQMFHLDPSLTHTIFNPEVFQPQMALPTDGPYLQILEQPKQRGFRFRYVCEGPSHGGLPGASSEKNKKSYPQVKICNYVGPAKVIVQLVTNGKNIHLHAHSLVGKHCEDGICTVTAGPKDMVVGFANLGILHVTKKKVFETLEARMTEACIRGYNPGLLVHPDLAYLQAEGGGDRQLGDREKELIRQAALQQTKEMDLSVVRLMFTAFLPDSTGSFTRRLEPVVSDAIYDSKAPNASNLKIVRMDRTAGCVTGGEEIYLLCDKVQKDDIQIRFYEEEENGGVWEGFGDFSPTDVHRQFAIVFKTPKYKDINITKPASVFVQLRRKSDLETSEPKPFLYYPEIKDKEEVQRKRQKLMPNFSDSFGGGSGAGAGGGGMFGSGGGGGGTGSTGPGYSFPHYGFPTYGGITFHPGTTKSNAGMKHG
STAT3 binder: STAT3 binders, primary screen, biochemical, small molecule microarray, single point, set 2; Signal transducer and activator of transcription 3 (Homo sapiens), P40763; His-STAT3 binding, anti-His fluorescence; calls only; 0.2% of 17,000 active;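 active means compounds whose four printed spots each show fluorescence over background unusually high for their array block, chance value under 7%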
Of the large screens only hits and unclear results are named; the others gave an inactive call. Shown are actives, neighbours in structure and some others; about 2.1% of the full set was active somewhere.

C[C@@H]1CN([C@@H](C)CO)C(=O)c2cc(NC(=O)c3ccccc3)ccc2O[C@@H](C)CCCCO[C@H]1CN(C)CC1CCCCC1	c-Myc SMM active
COc1ccc(NC(=O)c2cc(S(=O)(=O)Nc3ccc(OC)cc3)c(Cl)cc2Cl)cc1	none
O=C(O)C1CC=CCC1C(=O)Nc1ccc(S(=O)(=O)N2CCc3ccccc32)cc1 (configuration not stated)	none
CC(C)NC(=O)N(C)C[C@H]1OCCCC[C@H](C)Oc2ccc(NC(=O)Nc3ccc(C(F)(F)F)cc3)cc2C(=O)N([C@@H](C)CO)C[C@H]1C	c-Myc SMM active, NFkB SMM active
Cc1ccc(C)c(NC(=O)C(C)n2nc(C)c([N+](=O)[O-])c2C)c1 (configuration not stated)	none
C=CCOC(=O)[C@H]1[C@@H]2C(=O)O[C@@H](c3ccccc3)[C@@H](c3ccccc3)N2[C@@H](c2ccc(OCCOC(=O)[C@@H]3C[C@@H]4C(=O)N[C@@H](Cc5ccccc5)C(=O)N4[C@@H]3c3cccc(OCCO)c3)cc2)[C@]12C(=O)Nc1ccccc12	NFkB SMM active
Cc1ncc2ccccc2c1C#N	none
C[C@H](CO)N1C[C@H](C)[C@@H](CN(C)C(=O)CCC(F)(F)F)OCCCC[C@H](C)Oc2ccc(NS(C)(=O)=O)cc2C1=O	c-Myc SMM active, NFkB SMM active
CC(C)(O)[C@@H]1Cc2cc3ccc(=O)oc3cc2O1	none
CC(=O)NCCCN(CCCCN(CCCNC(=O)/C=C/c1ccc(O)cc1)C(C)=O)C(=O)/C=C/c1ccc(O)cc1	none
CS(=O)(=O)N(CC(=O)O)c1ccc(C23CC4CC(CC(C4)C2)C3)cc1	c-Myc SMM active
O=C(COc1ccccc1)Nc1scc2c1c(=O)oc1ccccc12	none
O=C(Nc1ccc(Cl)cc1C(=O)NCCO)c1ccc(Cl)cc1Cl	none
C[C@@H]1CN([C@@H](C)CO)C(=O)c2cc(NC(=O)Nc3ccc(C(F)(F)F)cc3)ccc2O[C@@H](C)CCCCO[C@@H]1CN(C)CC1CCCCC1	NFkB SMM active
C[C@@H]1CCCCO[C@@H](CN(C)C(=O)Nc2cccc3ccccc23)[C@H](C)CN([C@@H](C)CO)C(=O)c2cc(NC(=O)c3ccncc3)ccc2O1	c-Myc SMM active, NFkB SMM active
C[C@H](CO)N1C[C@H](C)[C@@H](CN(C)C(=O)Nc2ccccc2)OCCCC[C@H](C)Oc2ccc(NC(=O)Nc3ccccc3)cc2C1=O	c-Myc SMM active, NFkB SMM active
C[C@@H]1O[C@@H](O[C@H]2[C@H](O[C@H]3CC[C@@]4(C)C(CC[C@]5(C)C4CC=C4C6CC(C)(C)CC[C@]6(C(=O)O[C@@H]6O[C@H](CO[C@@H]7O[C@H](CO)[C@@H](O[C@@H]8O[C@@H](C)[C@H](O)[C@@H](O)[C@H]8O)[C@H](O)[C@H]7O)[C@@H](O)[C@H](O)[C@H]6O)CC[C@]45C)C3(C)C)OC[C@H](O)[C@@H]2O)[C@H](O)[C@H](O)[C@H]1O (some centres not stated)	none
CC(Oc1ccc(C(=O)Nc2ccc(Cl)cc2)cc1)C(=O)Nc1cc(Cl)ccc1Cl (configuration not stated)	none
C[C@]12CCC(=O)C=C1CC[C@@H]1C2CC[C@@]2(C)C1CC[C@@H]2C(=O)CO (some centres not stated)	mut p53 SMM active
NC(=O)c1c(NC(=O)CSc2ncn[nH]2)sc2c1CCC2	none
COc1cc(Cl)cc(C(=O)O)c1OCC(=O)O	none
COc1ccccc1CN1C(=O)c2ccccc2[C@@H](C(=O)NCc2ccccc2)[C@@H]1c1ccc(CO)cc1	none
COC(=O)c1c2oc(c1C(=O)OC)C(=O)N[C@H](Cc1ccccc1)Cn1cc(nn1)CNC(=O)[C@H](Cc1ccccc1)NC(=O)N[C@@H](CO)CC2	none
C[C@]12C[C@H](O)C3C(CC[C@@H]4C[C@H](O)CC[C@]34C)C1CC[C@@H]2C(=O)CO (some centres not stated)	none
CC(C)NC(=O)N(C)C[C@@H]1OCCCC[C@H](C)Oc2ccc(NC(=O)Nc3ccc(C(F)(F)F)cc3)cc2C(=O)N([C@H](C)CO)C[C@@H]1C	c-Myc SMM active, NFkB SMM active
CC(C)NC(=O)Nc1ccc2c(c1)C(=O)N([C@@H](C)CO)C[C@@H](C)[C@@H](CN(C)S(=O)(=O)c1ccccc1)OCCCC[C@@H](C)O2	c-Myc SMM active, STAT3 binder active
O=C1CCC(=O)N(O)CCCCCNC(=O)CCC(=O)N(O)CCCCNC(=O)CCC(=O)N(O)CCCCN1	none
Cc1ccc2c(c1)c1nc3ccccc3nc1n2CCN1CCOCC1	c-Myc SMM active
C[C@H](CO)N1C[C@H](C)[C@H](CN(C)C(=O)Nc2ccc(C(F)(F)F)cc2)OCCCC[C@H](C)Oc2ccc(NS(C)(=O)=O)cc2C1=O	none
COc1ccc(S(=O)(=O)N2CCOCC2)cc1C(=O)NCCN1CCOCC1	none
CC(C)NC(=O)Nc1ccc2c(c1)C(=O)N([C@H](C)CO)C[C@@H](C)[C@H](CN(C)Cc1ccccc1)OCCCC[C@H](C)O2	none
CC(C)NC(=O)Nc1ccc2c(c1)C(=O)N([C@@H](C)CO)C[C@@H](C)[C@H](CN(C)Cc1ccccc1)OCCCC[C@H](C)O2	c-Myc SMM active, NFkB SMM active
C[C@H]1CN([C@@H](C)CO)C(=O)Cc2cc(NS(=O)(=O)c3ccc(Cl)cc3)ccc2O[C@@H]1CN(C)CC1CCCCC1	c-Myc SMM active, mut p53 SMM active, NFkB SMM active
O=C(CSc1n[nH]c(-c2ccccc2Cl)n1)Nc1ccccc1F	none
O=C(Cn1nnc2sc3c(c2c1=O)CCCC3)NCc1ccco1	c-Myc SMM active
CC(=O)Nc1ccc(S(=O)(=O)NCc2ccc3[nH]c4c(c3c2)CCCC4)cc1	none
O=C1c2ccccc2C(=O)N1C1CCN(Cc2ccc(OCCO)cc2)CC1	none
CCOC(=O)c1c(C)oc2ccc(OCC(=O)c3ccc(Cl)cc3)cc12	none
O=C(CNS(=O)(=O)c1ccccc1)Nc1cc(Cl)cc(Cl)c1	none
CCOc1cc(CO)c(Br)cc1OCC(=O)O	c-Myc SMM active
CC(C)NC(=O)N(C)C[C@H]1OCCCC[C@@H](C)Oc2ccc(NC(=O)c3ccncc3)cc2C(=O)N([C@@H](C)CO)C[C@H]1C	NFkB SMM active
COc1ccc(NC(=O)Cn2c(-c3ccccc3)nc3sc4c(c3c2=O)CCCC4)cc1	none

Bioassay records: PubChem BioAssay, Broad Institute
